Our source for the activation values is PubChem BioAssay AID504720 (Sanford-Burnham Center for Chemical Genomics, 2011).

Among all 350,000 compounds or so, about 1,100 (0.31%) were called active. The sample as a whole holds a higher share of actives than the screen did. Values without a mark were called inactive. Cut-off read from the data, not from the text of the source: active = activation above about 50%; inactive = the rest.

Chain of Endoribonuclease toxin MazF (Escherichia coli (strain K12)) (P0AE70 whole entry, looked up): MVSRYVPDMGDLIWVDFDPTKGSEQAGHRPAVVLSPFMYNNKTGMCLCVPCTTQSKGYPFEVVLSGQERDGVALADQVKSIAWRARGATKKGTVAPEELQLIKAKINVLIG

The test concerns the target Endoribonuclease toxin MazF (Escherichia coli (strain K12)) (UniProt P0AE70). The experiment in a line: activators of E. coli MazEF toxin-antitoxin RNase, primary screen, biochemical, fluorescence, uHTS (AID 504720). Particulars: FAM/BHQ RNA-DNA oligo cleavage fluorescence, 5 h, at 20 µM, stronger effect = higher value.
Regarding `CC[C@]1(C(=O)OC)[C@H]2C(=O)N(C)C(=O)[C@H]2[C@H]2CN(C)C(=NCc3ccccc3)N21`, the activation was 74.5% (active).
Then `NC(CSC(c1ccccc1)(c1ccccc1)c1ccc(-c2ccccc2)cc1)C(=O)O` (stereo not given), with -7.6%; and `Cc1ccn2c(-c3csc(Nc4ccc(C(=O)O)cc4)n3)c(C)nc2c1`, with -8.63%.
Regarding `Cc1nc(SCC(=O)Nc2cc(C)on2)c2c3c(sc2n1)CCCC3`, the activation is 63.5% (active).
Consider `Cc1ccccc1OCc1nnc(SCC(=O)N2c3ccccc3Sc3ccc(Cl)cc32)o1`, for which the activation was -5.1%.
Regarding `O=C(COC(=O)c1cccc(Cl)c1)NC(=O)NCc1ccccc1`, the activation was -3.25%.
Consider `CN(CC(=O)Nc1ccc(F)c(F)c1F)C(=O)Cn1cnc2c1c(=O)n(C)c(=O)n2C`, for which the activation is 3.59%.
The value for `CC(C)NC(=O)C(=O)NCCCOC(C)C` was 15.5%; that for `Cc1ccnc(N2CCN(C(=O)CSc3nc4ccccc4nc3N3CCCCC3)CC2)c1` was -5.31%.
The value for `O=C(Nc1ccc2oc(-c3ccc4ccccc4c3)nc2c1)c1cccs1` was 57.7% (active).
Then `CN(CCNC(=O)c1cc2c(-c3ccccc3F)nn(C)c2s1)C1CCCCC1`, with 18.1%; and `COc1ccc(N=Cc2c(O)n(C)c(=O)[nH]c2=O)cc1`, with -3.16%; and `COc1cc(OC)cc(C(=O)Nc2ccc(-c3nc4ccccc4o3)c(O)c2)c1`, with -11.7%.
Regarding `COCCCNC(=O)c1c(F)c(F)c(F)c(F)c1F`, the activation was 5.56%.
Then `O=C(NCC12CC3CC(C1)CC(CNC(=O)N1CCCC1)(C3)C2)N1CCCC1`, with -3.78%; and `O=c1oc2ccccc2cc1-c1csc(Nc2ccc(O)cc2)n1`, with 78.3% (active).
In the case of `CCCC1(C(=O)OC)NC(c2ccco2)C2C(=O)N(C)C(=O)C21` (stereo not given), the activation is -13%.
Regarding `CC(CCc1ccccc1)NCC(O)c1cccc([N+](=O)[O-])c1` (stereo not given), the activation is 11.5%.
The value for `COc1cc(C(=O)NCc2nnc(SCC(=O)Nc3nc4ccc(C)cc4s3)o2)cc(OC)c1OC` was 12.4%; that for `COc1cccc(NC(=O)c2ccc3c(SCC(=O)O)c4c(nc3c2)CCCC4)c1` was 0.29%.
As to `COc1ccc(S(=O)(=O)N2CCOC23CCN(S(=O)(=O)c2ccc([N+](=O)[O-])cc2)CC3)cc1`, the activation was 5.08%.
Then `Cc1nc([N+](=O)[O-])cn1CC(=O)Nc1ccc(Cl)cc1`, with 7.49%; and `CN=C(c1ccccc1)c1c(C)cccc1C`, with 0.32%; and `COc1ccc(CCNC(=O)c2nnc(CS(=O)(=O)c3ccccc3)o2)cc1OC`, with 6.35%.
`OCCC1CN(Cc2ccc3nsnc3c2)CCN1C1CCCCC1` (stereo not given): the activation is 5.81%.
The value for `CCC(C)(C)NC(=O)C(c1ccccn1)N(C(=O)c1csnn1)c1ccccc1` (stereo not given) was 5.61%; that for `O=C(c1ccc(Cl)cc1)N1N=C(c2ccccn2)CC1(O)C(F)(F)F` (stereo not given) was 7.8%.
The value for `Nc1c(C(=O)c2cccs2)sc2nsc(SCCN3CCCCC3)c12` was 790% (active); that for `Oc1ccc(N2CCN(C(=S)NCc3ccccc3)CC2)cc1` was -1.54%.
The value for `Cc1cccc(-n2c(O)c(C=Nc3ccccc3N)c(=O)[nH]c2=O)c1` was 10.4%; that for `O=C1N[C@H](Cc2c[nH]c3ccccc23)COC(=O)[C@H](Cc2ccc(F)cc2)C/C=C\C[C@H]1CC(=O)N(CCO)Cc1ccccc1` was -14.8%.
As to `CCOC(=O)C1CCN(C(=O)c2oc3ccc(S(=O)(=O)N4CCCCCC4)cc3c2C)CC1`, the activation is -5.11%.
`COC(=O)Cc1csc(/N=C/c2c(O)n(-c3cccc(C(F)(F)F)c3)c(=O)c3ccccc23)n1`: the activation was -24.2%.
Regarding `COc1c(C)c2c(c(O)c1C/C=C(\C)CCC(=O)O)C(=O)OC2`, the activation was 6.86%.
Then `COc1cc(N=Cc2c(O)c3ccccc3oc2=O)c(OC)cc1Cl`, with 221% (active).
The value for `CCn1nc(C(=O)NNC(=O)C2CSC3(C)CCC(=O)N23)c2ccccc2c1=O` (stereo not given) was 1.5%; that for `CCOc1ccc(N2C(=O)CN(c3cccc4ccccc34)C2=S)cc1` was 1.98%; that for `CN(C)CCNC(=O)C(C(=O)c1ccccc1)n1ccccc1=O` (stereo not given) was 5.66%.
Then `NC1=NC(=O)C(Cc2cccc(Cl)c2Cl)S1` (stereo not given), with -10%.
On to `CCN1/C(=C/c2ccc3ccc(C)cc3[n+]2CC)Sc2ccccc21`, for which the activation is 72.6% (active).
The value for `COc1cccc2c1OCC(CN1CCN(C3CCCCC3)C(CCO)C1)=C2` (stereo not given) was 0.264%.
With `CC(=O)c1sc(NC(=O)C2=NN(c3ccccc3)C(=O)CC2)nc1C`, the activation is 0.238%.
Then `O=C(CSc1ccc(Cl)cc1)NC1CC1`, with 8.89%.
Then `CC(=O)c1sc(NC(=O)c2cccc3ccccc23)nc1C`, with 63.5% (active).
The value for `Cc1cccc(N2C(=O)C3C(c4ccccc4)OC4(C(=O)c5ccccc5C4=O)C3C2=O)c1` (stereo not given) was 0.83%; that for `COc1cc(C(=O)N2CCN(C)CC2)cc(OC)c1OC` was 4.16%; that for `O=C(NCCCO)/C(=C\C=C\c1ccccc1)NC(=O)c1ccccc1Cl` was -2.84%.
Turning to `O=C(NC(=S)Nc1cc(C(F)(F)F)ccc1N1CCOCC1)c1ccc(-c2cccc(Cl)c2)o1`, the activation is -2.26%.
Then `COc1ccc(OC)c(NC(=O)c2cnn(-c3ccccc3Cl)c2NC(=O)c2ccco2)c1`, with 4.29%.
Consider `Cn1cccc1/C=C1\SC(=S)N(NC(=O)c2ccc(Cl)cc2)C1=O`, for which the activation is 140% (active).
For the compound `CCOc1ccc(N2C(=O)Nc3ccccc3C2(O)C(=O)NCc2ccco2)cc1` (stereo not given), the activation was -28.4%.
Regarding `COC(=O)Cn1c(=NC(=O)CSCC(=O)Nc2cc(C)on2)sc2ccccc21`, the activation is 5.86%.
Then `Cc1c(C(=O)NCCN(C)C)oc2ccc(S(=O)(=O)N3CCCC3)cc12`, with 111% (active).
The value for `Cc1scc(C(=O)NNC(=S)NCC(C)C)c1C` was 5.32%; that for `CCC(=O)OCc1c(C(F)(F)F)nn(C)c1Oc1cccc(C(F)(F)F)c1` was -2.22%.
Then `COCCn1c(=NC(=O)c2ccccc2[N+](=O)[O-])sc2cc(S(C)(=O)=O)ccc21`, with 15.4%; and `CSCCC1NC2(C(=O)Nc3ccc(Cl)cc32)[C@@H]2C(=O)N(C3CCCC3)C(=O)[C@H]12` (stereo not given in full), with 2.84%.
For the compound `O=C1/C(=C/c2coc3ccc(O)cc3c2=O)SC(=S)N1c1ccccc1`, the activation is -53.2%.
Then `CCCCCCCC(=O)NC(Nc1ccccc1OC)C(Cl)(Cl)Cl` (stereo not given), with -13.4%.
Then `COc1ccc(N=Nc2c(-c3ccc(OC)cc3)[nH]oc2=O)cc1`, with 61.5% (active); and `COc1ccc(N2CCN(Cc3ccc(Br)s3)CC2)cc1`, with -3.28%.
Then `Cc1nnc2n1N=C(c1ccc3c(c1)NC(=O)CO3)CS2`, with -1.68%.
Take `COc1ccc(CNC(=O)CCC(=O)Nc2nnc(C(C)C)s2)cc1`: the activation is 7.7%.
Regarding `OCC[C@H]1C[C@H](O)[C@@H](O)[C@]2(CCc3ccccc3O2)O1`, the activation is 2.25%.
For `CC(C(=O)Nc1ccc(O)c(C(=O)O)c1)N1C(=O)/C(=C/c2cccs2)SC1=S` (stereo not given), the activation was 3.14%.
On to `COc1ccc(/C=C/c2c(-c3cccc(C)c3)oc3ccc(-c4ccc5c(c4)OCO5)cc23)cc1`, for which the activation was -7.77%.
In the case of `CN(C(=O)CN1C(=O)NC(C)(CCc2ccccc2)C1=O)c1ccccc1` (stereo not given), the activation is -1.8%.
As for `Cc1nc(Nc2ccc(S(=O)(=O)N3CCCC3)cc2)c2nnn(Cc3ccccc3)c2n1`, the activation was 12.1%.
Then `CN(c1ccccc1)c1ccc([N+](=O)[O-])c2nonc12`, with 72.5% (active).
As for `CCN(CC(=O)NCc1cccs1)C(=O)c1cccc(S(=O)(=O)Nc2ccccc2OC)c1`, the activation was 2.02%.
With `CC(=O)Oc1cc2c(C(=O)NCCN3CCOCC3)c(C)oc2c2ccccc12`, the activation was -12.4%.
The value for `Cc1ccsc1CNn1cnnc1SCc1ccccc1F` was 54.5% (active).
With `Cc1scc(C(=O)NNC(=S)NCc2ccccc2)c1C`, the activation was 51.1% (active).
Then `COCCNC(=O)C(c1ccc(O)cc1)N(C(=O)CCC(=O)Nc1nccs1)c1ccc(C)cc1` (stereo not given), with 8.66%; and `CC(C)(C)OC(=O)CNC(=O)c1[nH]cnc1C(=O)N[C@@H](CCCCN)C(=O)OC(C)(C)C`, with -1.01%; and `CN(C)Cc1c(O)ccc2occ(C(O)c3ccccc3)c12` (stereo not given), with 8.71%.
The value for `CCc1ccc2nc(Nc3ncc(C(C)=O)c(C)n3)nc(C)c2c1` was -3.52%; that for `CC(C)CCNC(=O)c1ccc2c(Cl)c3c(nc2c1)CCC3` was 0.61%.
Then `CCN(CC)S(=O)(=O)c1cc([N+](=O)[O-])ccc1N=Nc1c(O)n(C)c2ccccc12`, with 142% (active).
With `O=C(CN1C(=O)NC(Cc2ccccc2)(Cc2ccccc2)C1=O)NCC1CCCCC1`, the activation was 2.41%.
On to `CCO/C=C1\C(=O)N(c2ccc(OCC)cc2)C(=O)c2ccccc21`, for which the activation is 5.56%.
Consider `O=C(COC(=O)Cn1[nH]c(=O)c2ccccc2c1=O)Nc1ncc(Cl)cc1Cl`, for which the activation is -9.39%.
The value for `CCOCCOC(=O)C1=C(C)N(C)C(=O)NC1c1ccccc1F` (stereo not given) was 7.27%.
On to `CCOC(=O)c1ccc(NC(=O)c2ccc(NC(=O)C3CCCO3)cc2)cc1` (stereo not given), for which the activation is 2.03%.
With `Cc1nn2c3cc(N4CCOCC4)ccc3nc2c2ccccc12`, the activation was 31.7%.
With `CC1CC(C)CN(S(=O)(=O)c2cccc(C(=O)N3C(=O)c4cccc(N)c4C3=O)c2)C1` (stereo not given), the activation is 3.79%.
The value for `COc1ccc(Cn2c(O)c(/C=C3/C=CC=N3)c(=O)[nH]c2=O)cc1` was 79.2% (active).
Regarding `Cc1ccc(Sc2ccncc2S(N)(=O)=O)cc1`, the activation was 4.01%.
The value for `CCN1/C(=C\c2ccc3ccccc3[n+]2CC)Sc2cc(C)ccc21` was 79.5% (active); that for `O=C(NNC(=S)NCc1ccccc1)c1ccc(OC(F)F)cc1` was -1.92%.
